# Assay results taken from the supplement of paper PMC8728848.
# Only a selection was taken, and the strongest signals are over-represented in it overall.
# Legend:
# Assay in all cases: glycan array binding signal (z-score within array); higher = stronger binding
# Settings in all cases: glycan notation: IUPAC condensed, linker removed
# GalNAc(b1-3)GlcNAc = biological target: GalNAc(b1-3)GlcNAc
# In short: (§1)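 Glycan array data came from 3228 arrays in the Consortium for Functional Glycomics database, and only arrays with an available protein sequence were kept. Glycan names were put into IUPAC-condensed notation, and columns mapping to the same glycan were averaged. The binding signal is a within-array Z-score, averaged across arrays of one protein sequence run at different concentrations or buffers and across linkers. A negative Z-score can be read as non-binding.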
# [1] = biological target: Glc(a1-6)Glc(a1-6)Glc(a1-6)Glc
# In short: as §1
# [2] = biological target: GlcNAc(a1-4)Gal(b1-3)GlcNAc
# In short: as §1
# [3] = biological target: GlcNAc(b1-2)Man(a1-3)[GlcNAc(b1-2)Man(a1-6)]Man(b1-4)GlcNAc(b1-4)[Fuc(a1-6)]GlcNAc
# In short: as §1
# [4] = biological target: GlcNAc(b1-3)Gal(b1-4)GlcNAc(b1-3)Gal(b1-4)GlcNAc(b1-3)Gal(b1-4)GlcNAc(b1-3)Gal(b1-4)GlcNAc(b1-2)Man(a1-3)[GlcNAc(b1-3)Gal(b1-4)GlcNAc(b1-3)Gal(b1-4)GlcNAc(b1-3)Gal(b1-4)GlcNAc(b1-3)Gal(b1-4)GlcNAc(b1-2)Man(a1-6)]Man(b1-4)GlcNAc(b1-4)[Fuc(a1-6)]GlcNAc
# In short: as §1
# [5] = biological target: GlcNAc(b1-4)GlcNAc(b1-4)GlcNAc
# In short: as §1
# [6] = biological target: GlcNAc(b1-4)GlcNAc(b1-4)GlcNAc(b1-4)GlcNAc(b1-4)GlcNAc
# In short: as §1
# [7] = biological target: GlcNAc(b1-6)Gal(b1-4)GlcNAc
# In short: as §1
# GlcNAc(b1-6)GalNAc = biological target: GlcNAc(b1-6)GalNAc
# In short: as §1
# [8] = biological target: Neu5Ac(a2-3)Gal(b1-3)GalNAc
# In short: as §1
# [9] = biological target: Neu5Ac(a2-3)Gal(b1-3)GalNAc(b1-4)[Neu5Ac(a2-3)]Gal(b1-4)Glc
# In short: as §1
# [10] = biological target: Neu5Ac(a2-3)Gal(b1-4)GlcNAc(b1-2)Man
# In short: as §1
# [11] = biological target: Neu5Ac(a2-3)Gal(b1-4)GlcNAc(b1-2)Man(a1-3)[Neu5Ac(a2-3)Gal(b1-4)GlcNAc(b1-2)Man(a1-6)]Man(b1-4)GlcNAc(b1-4)[Fuc(a1-6)]GlcNAc
# In short: as §1
# [12] = biological target: Neu5Ac(a2-3)Gal(b1-4)GlcNAc(b1-2)[Neu5Ac(a2-3)Gal(b1-4)GlcNAc(b1-4)]Man(a1-3)[GlcNAc(b1-4)][Neu5Ac(a2-3)Gal(b1-4)GlcNAc(b1-2)[Neu5Ac(a2-3)Gal(b1-4)GlcNAc(b1-6)]Man(a1-6)]Man(b1-4)GlcNAc(b1-4)GlcNAc
# In short: as §1
# [13] = biological target: Neu5Ac(a2-3)Gal(b1-4)GlcNAc(b1-3)Gal(b1-4)GlcNAc(b1-2)Man(a1-3)[Neu5Ac(a2-3)Gal(b1-4)GlcNAc(b1-3)Gal(b1-4)GlcNAc(b1-2)Man(a1-6)]Man(b1-4)GlcNAc(b1-4)GlcNAc
# In short: as §1
# [14] = biological target: Neu5Ac(a2-3)Gal(b1-4)[Fuc(a1-3)]GlcNAc(b1-2)Man
# In short: as §1
# [15] = biological target: Neu5Ac(a2-3)Gal6S(b1-4)GlcNAc
# In short: as §1
# [16] = biological target: Neu5Ac(a2-6)Gal(b1-4)GlcNAc(b1-2)Man(a1-3)[GlcNAc(b1-2)Man(a1-6)]Man(b1-4)GlcNAc(b1-4)GlcNAc
# In short: as §1
# [17] = biological target: Neu5Ac(a2-6)Gal(b1-4)GlcNAc(b1-3)Gal(b1-4)GlcNAc(b1-2)Man(a1-3)[Neu5Ac(a2-6)Gal(b1-4)GlcNAc(b1-3)Gal(b1-4)GlcNAc(b1-2)Man(a1-6)]GalNAc
# In short: as §1
# [18] = biological target: Neu5Ac(a2-6)Gal(b1-4)GlcNAc(b1-3)Gal(b1-4)GlcNAc(b1-3)GalNAc
# In short: as §1
# [19] = biological target: Neu5Ac(a2-6)Gal(b1-4)GlcNAc(b1-3)Gal(b1-4)GlcNAc(b1-6)[Gal(b1-3)]GalNAc
# In short: as §1
# [20] = biological target: Neu5Ac(a2-6)Gal(b1-4)GlcNAc(b1-3)Gal(b1-4)[Fuc(a1-3)]GlcNAc(b1-3)Gal(b1-4)[Fuc(a1-3)]GlcNAc
# In short: as §1
# [21] = biological target: Neu5Ac(a2-6)GlcNAc(b1-4)GlcNAc(b1-4)GlcNAc
# In short: as §1
# [22] = biological target: Neu5Ac(a2-8)Neu5Ac(a2-3)Gal(b1-4)GlcNAc
# In short: as §1
# [23] = biological target: Neu5Ac(a2-8)Neu5Ac(a2-3)[Gal(b1-3)GalNAc(b1-4)]Gal(b1-4)Glc
# In short: as §1
# [24] = biological target: Neu5Ac(a2-8)Neu5Gc(a2-3)Gal(b1-4)GlcNAc
# In short: as §1
# [25] = biological target: Neu5Ac9Ac(a2-3)Gal(b1-3)GlcNAc
# In short: as §1
# [26] = biological target: Neu5Gc(a2-8)Neu5Gc(a2-3)Gal(b1-4)GlcNAc(b1-3)Gal(b1-4)GlcNAc
# In short: as §1
binder,measurement,setting,value
PX9937D-bvu-500-26-500 (Bacteroides vulgatus) (protein) DPVSDITDLNYWKTPEQFDSFVFGLHSRFRSHSWNMFLLGEARSDVFGGIPFGGEATQGMERFPYNTLNAENPGISGFGDLYQNINQMNLFISRTLHTDVLTESARNYYLGQVYGLRAYYMYQLYRSWGDVVFTEEPSLGFEVGKLAKAATPAAEIFEQVKKDIESSLSYFGSDYTIKEKKSLWSKAATLMLKADVYLWSAHRDGGEGDARTAKNALVDIQNNISRSNLDLMDTYQGVFAYDNKGNKEIIFTIHNELFEYNLWNGNNDLFPQADYLGKFYNADGTLINTSVENNFGIMRLMVKLENFKKFLPGDTRRDVTLKDVYNKVENGKLELVGVYPHKYWGVMNGSTRVRCDDYPIYRYSDLLLMLAEAKVLLGEDPATEINRVRRRAFGDAYDASTVGFPNQEVDKRPADAVLQERLFEFMLEGKRWYDLRRFGDSYVLDYTPAEPARLLWPINQGALTNNPLLKQTVGY,glycan array binding signal (z-score),GalNAc(b1-3)GlcNAc,-0.418
same,glycan array binding signal (z-score),[1],-0.405
same,glycan array binding signal (z-score),[2],-0.056
same,glycan array binding signal (z-score),[3],-0.178
same,glycan array binding signal (z-score),[4],-0.298
same,glycan array binding signal (z-score),[5],-0.41
same,glycan array binding signal (z-score),[6],-0.558
same,glycan array binding signal (z-score),[7],0.08
same,glycan array binding signal (z-score),GlcNAc(b1-6)GalNAc,0.455
same,glycan array binding signal (z-score),[8],-0.219
same,glycan array binding signal (z-score),[9],-0.308
same,glycan array binding signal (z-score),[10],-0.574
same,glycan array binding signal (z-score),[11],-0.13
same,glycan array binding signal (z-score),[12],-0.306
same,glycan array binding signal (z-score),[13],0.163
same,glycan array binding signal (z-score),[14],0.114
same,glycan array binding signal (z-score),[15],-0.307
same,glycan array binding signal (z-score),[16],-0.121
same,glycan array binding signal (z-score),[17],4.23
same,glycan array binding signal (z-score),[18],-0.414
same,glycan array binding signal (z-score),[19],0.256
same,glycan array binding signal (z-score),[20],0.021
same,glycan array binding signal (z-score),[21],0.037
same,glycan array binding signal (z-score),[22],-0.636
same,glycan array binding signal (z-score),[23],-0.284
same,glycan array binding signal (z-score),[24],10.6
same,glycan array binding signal (z-score),[25],-0.36
same,glycan array binding signal (z-score),[26],-0.056
